Screening results deposited in PubChem by National Center for Advancing Translational Sciences (NCATS).
S2 tox: viability counter-screen for ATXN expression inhibitors; actives 0.49% (n = 400,000); AID 651635; Potency, µM (titrated, usually from 56.7 µM), hits mostly cytotoxic; S2 cells (HEK-293 line with an ATXN2-luciferase reporter) viability, CellTiter-Fluor protease fluorescence, 24 h; note: nearly all actives have a fitted effect of over 40% in size
Nrf2 inh: Nrf2 pathway inhibition. A549 ARE-Fluc reporter, luciferase luminescence, 18-24 h. Potency, µM (top dose mostly 46 µM), actives largely listed as inhibitors. actives 2.1% (n = 360,000); note: nearly all actives have a fitted effect of over 60% in size
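Reporter: ARE-Fluc in A549. Exposure: 18-24 h, 37 °C, 5% CO2, 5% FBS OPTI-MEM. Readouts: fluorescent cytotoxicity (CellTiter-Fluor), then luminescent Nrf2 signal after BugLite.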
ATXN2 expr inh: inhibitors of ATXN2 expression; HEK-293 ATXN2-luciferase reporter, luminescence, 24 h; Potency, µM (series often up to 57 µM), hits mostly inhibitors; actives 0.72% (n = 360,000); AID 1745845; note: nearly all actives have a fitted effect of over 55% in size
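ATXN2-luciferase reporter cells (luciferase flanked by upstream and downstream ATXN2 gene portions) were treated 24 h at 37 °C with compounds at up to 57 uM. SteadyGlo luminescence gave expression; GF-AFC fluorescence gave viability.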
A549 viability: A549 cytotoxicity, counter-screen for Nrf2 inhibitors; A549 ARE-Fluc cells, CellTiter-Fluor viability, 18-24 h; Potency, µM (series often up to 46 µM), most hits filed as inhibitors; actives 0.16% (n = 390,000)
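A549 ARE_Fluc cells in 5% FBS OPTI-MEM were exposed to compounds in concentration-response for 18-24 h at 37 deg C. Viability was read by CellTiter-Fluor fluorescence (Ex 405/Em 525) after 30 min, before the luciferase read.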
Nrf2 ARE act: activates Nrf2 signaling; AREc32 ARE-luciferase reporter (MCF7-derived line), luminescence, 24 h; Potency, µM (top dose mostly 46.1 µM), most hits filed as activators; actives 0.31% (n = 410,000); AID 624171; note: nearly all actives have a fitted effect of over 65% in size
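AREc32_Fluc, 1000 cells/well, OPTI-MEM + 5% FBS, o/n 37 deg C 5% CO2; 23 nL cpd by pin tool, 24 hr; Steady-Glo 30 min RT, luminescence.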
Each line names hits and unclear results; the compound was inactive in the other large screens; ! = a repeat was not active. Only some compounds are listed: those with a hit (about 2.9% of all), similar ones and a draw of the others. Calls come from the whole dose curve; as a rule, active = well fitted curve in the direction sought with a large enough effect; inconclusive = small, poorly fitted or top-dose-only effect, or another doubt; inactive = no such curve, though single readings can be large; an effect the other way counts as inactive or inconclusive.

CCOC(=O)c1[nH]c2ccccc2c1NC(=O)C1CCCC1	none
COc1ccc(CNc2nc3ccccc3n2C(C)C)cc1	none (no result: S2 tox)
COC(=O)c1ccccc1NC(=O)CSc1nc2ccsc2c(=O)n1CCC(C)C	none (no result: S2 tox, Nrf2 inh, ATXN2 expr inh)
NC(c1csc(Nc2ccc(C(=O)c3ccccc3)cc2)n1)C1CCCCC1 (stereo unspecified)	ATXN2 expr inh inconclusive (no result: S2 tox, Nrf2 inh, A549 viability)
Cc1ccc(CNc2ccc([N+](=O)[O-])cc2C(N)=O)cc1	S2 tox inconclusive
CC1CCCC(C)N1/N=C/c1ccc(O)cc1 (stereo unspecified)	none
O=C(CCc1nnc(CCc2ccccc2)o1)NC(c1cccnc1)C(F)(F)F (stereo unspecified)	Nrf2 inh inconclusive
CCOP(=O)(OCC)c1nc(-c2ccccc2Cl)oc1N1CCOCC1	none
N=C1/C(=C\c2ccc(OC(=O)c3ccco3)cc2)C(=O)N=C2SC(N3CCCCC3)=NN12	none
C[C@@H](O[C@H]1OCCN(Cc2n[nH]c(=O)[nH]2)[C@@H]1c1ccc(F)cc1)c1cc(C(F)(F)F)cc(C(F)(F)F)c1	S2 tox 32µM, ATXN2 expr inh inconclusive (no result: Nrf2 inh, A549 viability, Nrf2 ARE act)
CCn1cc(S(=O)(=O)Nc2cccnc2)cn1	none
C[n+]1c(-c2ccccc2)cc2c(=Cc3ccc([N+](=O)[O-])cc3)c3ccccc3n21	S2 tox inconclusive, Nrf2 inh inconclusive, ATXN2 expr inh inconclusive, A549 viability inconclusive
Cc1ccc(C(=O)N/N=C/c2cc(Br)ccc2O)cn1	S2 tox inconclusive, ATXN2 expr inh 2µM
COc1ccc(NC(=O)CN(Cc2ccco2)Cc2ccco2)cc1S(=O)(=O)N1CCCCC1	S2 tox inconclusive
CC1=CC(C)(C)Nc2ccc(OC(=O)CN3C(=O)c4ccccc4C3=O)cc21	Nrf2 inh inconclusive, ATXN2 expr inh 28µM (no result: S2 tox)
O=[N+]([O-])c1cncc([N+](=O)[O-])c1Nc1cccc(O)c1	ATXN2 expr inh 20µM, Nrf2 ARE act inconclusive (no result: S2 tox)
CNc1ccc(Br)cc(C(=O)/C=C/c2cccc(Cl)c2Cl)c1=O	S2 tox inconclusive, ATXN2 expr inh inconclusive, Nrf2 ARE act 7.94µM
COc1ccc(-n2c3c(cc(-c4nc(-c5ccc(Cl)cc5)cs4)c2=O)C(=O)CC(C)(C)C3)cc1	none
Cc1nc2ccccc2n1Cc1ccccc1	S2 tox inconclusive, Nrf2 inh 21µM (no result: ATXN2 expr inh)
O=C(NCc1ccccc1)c1nc(S(=O)(=O)Cc2ccc(F)cc2)ncc1Cl	Nrf2 inh 26µM, A549 viability inconclusive (no result: S2 tox, ATXN2 expr inh)
CC(=O)c1ccc(-c2ccc([C@H]3[C@@H]4C=CCC[C@@]4(C)C(=O)N3Cc3ccccc3)c(F)c2)cc1	Nrf2 inh 23µM, ATXN2 expr inh inconclusive
[N-]=[N+]=CC(=O)CNC(=O)[C@@H](Cc1ccccc1)N1C(=O)c2ccccc2C1=O	A549 viability 13µM (no result: S2 tox, Nrf2 inh)
FC(F)Oc1ccc(NC(=S)NCc2ccccc2)cc1Cl	Nrf2 inh 23.1µM, ATXN2 expr inh inconclusive, A549 viability inconclusive
Cc1cnc(NC(=O)c2ccc3c(c2)OCCO3)s1	S2 tox inconclusive, Nrf2 inh inconclusive, ATXN2 expr inh 2.24µM, A549 viability inconclusive
CCOc1ccc(CCN2C(=O)C(=O)N([C@@H](Cc3ccccc3)CN3CCC[C@H]3CN3C(=O)C(=O)NC[C@@H]3Cc3ccccc3)C[C@@H]2Cc2ccccc2)cc1	S2 tox 28µM, ATXN2 expr inh inconclusive (no result: Nrf2 inh, A549 viability)
O=C(CCNS(=O)(=O)c1ccc(Br)cc1)NCc1ccc2c(c1)OCO2	none
O=C(CSc1ccc(-c2cccs2)nn1)Nc1cccc(F)c1	Nrf2 inh 21µM (no result: S2 tox, ATXN2 expr inh)
c1cc2[nH]c3ccncc3c2cn1	none (no result: Nrf2 inh, ATXN2 expr inh, A549 viability)
Cc1noc(NC(=O)c2c(-c3c(Cl)cccc3Cl)noc2C)c1[N+](=O)[O-]	Nrf2 inh 14.6µM
CC1CCc2c(sc(NC(=O)Cn3nnc(-c4ccc(C(F)(F)F)cc4)n3)c2C#N)C1 (stereo unspecified)	none
CC(C)Cn1c(/C=N/Nc2nc3ccccc3[nH]2)nc2ccccc21	S2 tox inconclusive, Nrf2 inh 7.31µM, ATXN2 expr inh 4.47µM
Cc1ccc2nc(-c3ccccc3)nn2c1	Nrf2 inh inconclusive, ATXN2 expr inh 3.16µM
C/C(Cc1ccccc1)=N\NC(=O)c1ccccn1	Nrf2 inh inconclusive
Cc1sc(NC(=O)c2ccco2)c(CN2CCCCC2)c1C	Nrf2 ARE act 8.91µM
CCOC(=O)c1c(NC(NC(=O)C(C)C)C(Cl)(Cl)Cl)sc2c1CCC2 (stereo unspecified)	Nrf2 inh 23.1µM, A549 viability inconclusive
CCCn1c(/C=C/c2cc[n+](C)cc2)nc2ccccc21	A549 viability inconclusive (no result: S2 tox)
Cc1cc(C)c(C)c(S(=O)(=O)N2CCN(C(=O)c3ccccc3OCc3c(C)noc3C)CC2)c1C	Nrf2 inh 18.4µM
O=C(Nc1nc(-c2ccccc2)c(-c2ccccc2)s1)c1ccc(S(=O)(=O)N2CCCCC2)cc1	none
OCCCCNCc1ccc(OCc2ccc(Cl)cc2Cl)cc1	S2 tox 25µM, Nrf2 inh inconclusive, ATXN2 expr inh 25µM, A549 viability inconclusive
CC(OC(=O)c1ccccc1Nc1ccc(SC(F)F)cc1)C(N)=O (stereo unspecified)	S2 tox inconclusive, Nrf2 inh 25.9µM
c1ccc(-c2nc(-n3ccnc3)nc(-n3ccnc3)n2)cc1	Nrf2 inh inconclusive (no result: S2 tox, ATXN2 expr inh)
COc1ccc(OC)c(-c2nnc3n2N=C(c2ccc(OC)c(OC4CCCC4)c2)CS3)c1	S2 tox inconclusive, Nrf2 inh 18µM, ATXN2 expr inh inconclusive
Cc1ccc2nc(-c3ccc(NS(C)(=O)=O)cc3)cc(-c3ccccc3)c2c1	none (no result: Nrf2 inh)
C=CCOC(=O)C1C(=O)CC(C)(O)C(C(=O)OCC=C)C1c1ccc(OC)cc1 (stereo unspecified)	none
O=C(Nc1ccc(Cl)cc1)c1cc(S(=O)(=O)N2CCOCC2)cs1	Nrf2 inh 4.6µM, A549 viability inconclusive
Cc1c(NC=C(C#N)C#N)c(=O)n(-c2ccccc2)n1C	Nrf2 inh inconclusive
C=CCn1c(C)cc(-c2csc(NC(=O)CCc3nc4ccccc4c(=O)[nH]3)n2)c1C	S2 tox inconclusive
Cc1nc2ccc(NS(=O)(=O)c3cccc([N+](=O)[O-])c3)cc2s1	Nrf2 inh 18µM
O=C(/C=C/c1ccco1)Nc1ccc(-c2nc3ccccc3[nH]2)cc1	S2 tox inconclusive, ATXN2 expr inh inconclusive, A549 viability 23µM, Nrf2 ARE act inconclusive
O=C(Nc1cccc(S(=O)(=O)N2CCCCCC2)c1)c1cc(=O)c2ccccc2o1	Nrf2 inh 18.4µM
CC(C)Sc1nc(N2CCOCC2)c2c3c(sc2n1)COC(C)(C)C3	Nrf2 inh 14.6µM (no result: A549 viability)
COc1ccc(C2C(C(=O)NCCCN3CCOCC3)c3ccccc3C(=O)N2c2ccc(OC)cc2)cc1 (stereo unspecified)	none
CC(=O)Nc1ccc(-c2csc(Nc3ccc(Cl)cn3)n2)cc1	Nrf2 inh 14.6µM
COC(=O)c1cccc(NC(=S)NCCC2=CCCCC2)c1	Nrf2 inh 23µM
